# This is part of a sample that, as a whole, favours compounds with a hit. Of some 83,000 tested, about 20% had one in any assay.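 A percent growth of 40 corresponds to 60% growth inhibition; 0 means no net growth; -100 means all cells died. Active threshold: below 10.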 Values without a mark were called inactive. The source made the active and inactive calls.
# Columns and labels:
# Assay in all cases: NCI-60 one-dose screen, 48 h (100 = growth as untreated, 0 = no growth, -100 = all killed)
# Conditions in all cases: 10 µM
# SR leukemia = tested on: SR leukemia
# RPMI-8226 leukemia = tested on: RPMI-8226 leukemia
# OVCAR-8 ovarian = tested on: OVCAR-8 ovarian
# OVCAR-5 ovarian = tested on: OVCAR-5 ovarian
# OVCAR-4 ovarian = tested on: OVCAR-4 ovarian
# SK-OV-3 ovarian = tested on: SK-OV-3 ovarian
# IGROV1 ovarian = tested on: IGROV1 ovarian
# OVCAR-3 ovarian = tested on: OVCAR-3 ovarian
# HS 578T breast = tested on: HS 578T breast
# NCI/ADR-RES ovarian = tested on: NCI/ADR-RES ovarian
# T-47D breast = tested on: T-47D breast
# MDA-MB-435 melanoma = tested on: MDA-MB-435 melanoma
# SW-620 colon = tested on: SW-620 colon
# MCF7 breast = tested on: MCF7 breast
# HCT-116 colon = tested on: HCT-116 colon
# HCC-2998 colon = tested on: HCC-2998 colon
# KM12 colon = tested on: KM12 colon
# BT-549 breast = tested on: BT-549 breast
SMILES,growth (SR leukemia),growth (RPMI-8226 leukemia),growth (OVCAR-8 ovarian),growth (OVCAR-5 ovarian),growth (OVCAR-4 ovarian),growth (SK-OV-3 ovarian),growth (IGROV1 ovarian),growth (OVCAR-3 ovarian),growth (HS 578T breast) [%],growth (NCI/ADR-RES ovarian),growth (T-47D breast),growth (MDA-MB-435 melanoma),growth (SW-620 colon),growth (MCF7 breast),growth (HCT-116 colon),growth (HCC-2998 colon),growth (KM12 colon),growth (BT-549 breast) [%]
O=C(CC(CC(=O)c1ccccc1)c1ccccc1O)c1ccccc1,92.9%,85.2%,95.9%,96.9%,91.2%,94.5%,101%,94.3%,86.6,92.1%,83%,99.1%,96.7%,89.3%,88.5%,105%,99.8%,–
CCCCCC(=O)O[C@]1(C(C)=O)CCC2C3CCC4=CC(=O)CC[C@]4(C)C3CC[C@@]21C (some centres undefined),2.49% (active),-12.4% (active),24.4%,74%,18.4%,64.3%,33.4%,7.34% (active),54.9,12.9%,28.6%,28.4%,29.5%,13.4%,11.5%,26.2%,28.7%,31.1
CCCCCCCCCCOC(c1ccccc1)c1ccccc1,93.7%,96%,103%,88.7%,99.8%,96.6%,73.7%,99.5%,99.7,86.1%,77.1%,99%,98.1%,91.1%,58.6%,99%,89.1%,–
Nc1ncnc2c1ncn2C1(CO)OCC(O)C(O)C1O (centres undefined),109%,104%,102%,109%,111%,98.2%,105%,103%,104,98.6%,96.2%,107%,110%,101%,108%,101%,98.6%,–
O=C(O)c1cn(C2CC2)c2cc(N3CCN(C(=O)c4cc(-c5ccc(Cl)cc5)nc5ccccc45)CC3)c(F)cc2c1=O,47.4%,81.8%,89.9%,98.2%,98.6%,77.9%,51.4%,100%,94,98.9%,86.7%,95.6%,97.5%,89.7%,84.3%,99.2%,102%,83.5
COc1cccc(C2C(C#N)=C(N)Oc3cc(N)ccc32)c1 (centres undefined),14.4%,19.6%,30.7%,40.6%,43.8%,48.9%,32.4%,-26.5% (active),22.1,-7.69% (active),10.4%,-30.5% (active),18.7%,12.1%,23.2%,39.1%,24.6%,47.3
CN(C)CCCOc1ccccc1NC1=C(Cl)C(=O)C(Nc2ccccc2OCCCN(C)C)=C(Cl)C1=O,-4.17% (active),-40.3% (active),-84.3% (active),-60.1% (active),-98.7% (active),-24.3% (active),-44.8% (active),-90.5% (active),10.8,78.5%,-37% (active),-76.2% (active),-46.8% (active),-52.7% (active),-82.5% (active),-87% (active),-34.2% (active),–
CCOS(=O)(=O)c1c(C(C)C)cc(C(C)C)cc1C(C)C,85.1%,119%,103%,90.6%,120%,108%,93.5%,103%,103,103%,115%,99.1%,98.3%,91.4%,104%,99.1%,104%,–

# From PubChem BioAssay (NCI)
